# Source: PubChem BioAssay (EPA / NIEHS)
# Inconclusive results are not listed. Active and inactive are the calls of the source. How the source made its calls: active means hit-call score of the fitted dose curve at least 0.9, where 1 is the maximum; inconclusive means response in the unintended direction; inactive means score below 0.9.
# Target: human Thyroid Receptor alpha (THRa1), THRA (gene 7067) (UniProt P10827)
# Assay: ATG_THRa1_TRANS: Attagene TRANS-FACTORIAL HepG2 Assay for human Thyroid Receptor alpha (THRa1) (AID 2283014)
# Description: ATG_TRANS is a cell-based, multiplexed-readout assay that uses HepG2, a human liver cell line, with measurements taken at 24 hours after chemical dosing in a 24-well plate.ATG_THRa1_TRANS is one of 30 assay component(s) measured or calculated from the ATG_TRANS assay. It is designed to make measurements of mRNA induction, a form of inducible reporter, as detected with fluorescence intensity signals by Reverse transcription polymerase chain reaction (RT-PCR) and Capillary electrophoresis technology.Data from the assay component ATG_THRa1_TRANS was analyzed into 1 assay endpoint. This assay endpoint, ATG_THRa1_TRANS, was analyzed in the positive analysis fitting direction relative to DMSO as the negative control and baseline of activity. Using a type of inducible reporter, measures of mRNA for gain-of-signal activity can be used to understand the reporter gene at the transcription factor-level as they relate to the gene THRA. Furthermore, this assay endpoint can be referred to as a primary readout, because this assay has produced multiple assay endpoints where this one serves a reporter gene function. To generalize the intended target to other relatable targets, this assay endpoint is annotated to the nuclear receptor intended target family, where the subfamily is non-steroidal.
# Human liver HepG2 cells are transiently transfected with multiple reporter transcription units (MRTUs) in 6-well plates using FuGene 6 reagent (Roche; 3 ml FuGene/1 mg DNA). The MRTU constructs are regulated by a cis-regulating element (promoter). […] A major difference between the CIS and TRANS system is that in CIS activities of endogenous TFs are measured, whereas the TRANS assay evaluates changes in activities of exogenous, chimeric NR-Gal4 proteins. […] At the end of 24 hour incubation, total RNA was isolated using TriZol reagent (Invitrogen). The isolated RNA is then reverse-transcribed using oligo(dT) primer and Mo-MLV reverse transcriptase (Invitrogen) with DNAse I (Ambion) treatment for 30 min. The one-tenth of the produced cDNA was amplified by PCR using Taq DNA polymerase (Invitrogen) and two reporter sequence-specific primers. The PCR products were fluorescently labeled by primer extension with 6-arboxyfluorescein (6-FAM) 5'-labeled reporter sequence-specific primer (2 min at 95 C, 20 s at 68 C and 10 min at 72 C) and these products were digested with 5U of HpaI (New England Biolabs) for 2h at 37 C. The fragments were purified using Qiaquick PCR columns (Qiagen), analyzed on an ABI 3130xL genetic analyzer (Applied Biosystems) with peak positions identified by using a set of X-rhodamine (ROX)-labeled MapMarker1000 molecular weight standards (BioVentures). The raw capillary electrophoresis data was processed using Attagraph software (Attagene).
# Chain of human Thyroid Receptor alpha (THRa1), THRA (gene 7067) (P10827 whole entry, looked up): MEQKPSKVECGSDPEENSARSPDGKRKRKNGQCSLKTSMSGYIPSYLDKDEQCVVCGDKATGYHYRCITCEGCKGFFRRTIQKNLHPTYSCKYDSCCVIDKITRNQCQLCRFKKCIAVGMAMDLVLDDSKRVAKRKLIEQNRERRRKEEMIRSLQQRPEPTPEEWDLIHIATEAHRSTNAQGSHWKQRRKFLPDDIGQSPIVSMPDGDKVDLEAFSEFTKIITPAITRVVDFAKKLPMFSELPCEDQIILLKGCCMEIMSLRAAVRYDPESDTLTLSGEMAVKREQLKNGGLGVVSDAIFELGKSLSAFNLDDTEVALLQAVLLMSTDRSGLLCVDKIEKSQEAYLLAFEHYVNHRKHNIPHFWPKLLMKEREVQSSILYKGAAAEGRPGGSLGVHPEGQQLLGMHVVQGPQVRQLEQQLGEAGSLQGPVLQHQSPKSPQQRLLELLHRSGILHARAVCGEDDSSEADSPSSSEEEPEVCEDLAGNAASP
row,SMILES,outcome
1,FC(F)(F)C(F)(F)C(F)(F)C(F)(F)C(F)(F)C(F)(F)C(F)(F)Br,inactive
2,COC(OC(C)=O)c1ccccc1 (stereo not given),inactive
3,CCc1c(Br)c(Br)c(Br)c(Br)c1Br,inactive
4,O=C(O)C(F)(F)C(F)(F)C(F)(F)C(F)(F)C(F)(F)C(F)(F)C(F)(F)C(F)(F)Cl,inactive
5,FC(F)(F)C(F)(F)C(F)(F)C(F)(F)C(F)(F)C(F)(F)C(F)(F)C(F)(F)F,inactive
6,[Co],inactive
7,C(=C(c1ccccc1)c1ccccc1)c1ccccc1,inactive
8,FC(F)(F)C(F)(F)CNCC(F)(F)C(F)(F)F,inactive
9,C=CC/C=C/C/C=C/C/C=C/C,inactive
10,FC(F)(F)C(F)(F)C(F)(F)C(F)(F)C(F)(F)CCI,inactive
11,O=C(O)C(F)(F)C(F)(F)C(F)(F)F,inactive
12,CCO[Si](CCC(F)(F)C(F)(F)C(F)(F)C(F)(F)C(F)(F)C(F)(F)F)(OCC)OCC,inactive
13,CC(C)=CCCC(C)CCOC(=O)C(C)C (stereo not given),inactive
14,FC(F)(F)C(F)(F)C(F)(F)CI,inactive
15,Cc1ccc(S(=O)(=O)NCl)cc1,inactive
16,CCCCCCCOC(=O)c1ccccc1C(=O)OCCCCCCC,inactive
17,O=S(=O)(O)c1ccc2ccccc2c1,inactive
18,O=C(O)C(F)(F)C(F)(F)F,inactive
19,O=C(O)C(F)(F)C(F)(F)C(F)F,inactive
20,C#C[C@]1(O)CC[C@H]2[C@@H]3CCc4cc(OC)ccc4[C@H]3CC[C@@]21C,inactive

row,SMILES,outcome
1,O=C(O)C(F)(F)C(F)(F)OC(F)(F)F,inactive
2,FC(F)(F)C(F)(F)C(F)(F)N(C(F)(F)C(F)(F)C(F)(F)F)C(F)(F)C(F)(F)C(F)(F)F,inactive
3,FC1CC(F)(F)C(F)(F)C1(F)F (stereo not given),inactive
4,O=C(O)C=C(C(F)(F)F)C(F)(F)F,inactive
5,COC(=O)C1CCC(C(=O)OC)CC1 (stereo not given),inactive
6,O=C(O)C(F)(F)C(F)(F)C(F)(F)C(F)(F)C(F)(F)C(F)(F)C(F)(F)C(F)(F)C(F)(F)C(F)(F)C(F)(F)C(F)(F)C(F)(F)F,inactive
7,Nc1ccc([N+](=O)[O-])cc1O,inactive
8,CCCCCCCCCCCCCCCC[N+](C)(C)Cc1ccccc1,inactive
9,O=C(C=Cc1ccccc1)OCC=Cc1ccccc1,inactive
10,CCC(=O)OCCc1ccccc1,inactive
11,O[Si](c1ccccc1)(c1ccccc1)c1ccccc1,inactive
12,Cc1cccc(N(C)C)c1,inactive
13,CCCCCCOC(=O)c1ccccc1,inactive
14,C1COCCN1,inactive
15,CCCCOCCOCCOC(=O)CCCCC(=O)OCCOCCOCCCC,inactive
16,O=C(CC(=O)C(F)(F)C(F)(F)F)C(F)(F)F,inactive
17,CC(C)(C)c1ccc(OC2CCCCC2O)cc1 (stereo not given),inactive
18,COC(=O)CCC(F)(F)C(F)(F)C(F)(F)C(F)(F)F,inactive
19,c1ccc(B(c2ccccc2)c2ccccc2)cc1,inactive
20,FC(F)(F)C(F)(F)C(F)(F)C(F)(F)C(F)(F)C(F)(F)CC1CO1 (stereo not given),inactive
